High-throughput results as filed in PubChem BioAssay.
The list is not random: actives were taken first. Their share in the collection is about 3.2%.
Mcl1 Bid PPI – disrupts binding of human Mcl-1 to Bid peptide; actives 0.97% (n = 220,000); Q07820; inhibition, % at 21.7 µM; AID 1021; TR-FRET Mcl-1/Bid-Dy647 peptide binding, 1536-well;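 active = compounds that cut the binding signal by more than half at the single screening dose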;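 also: His-tagged Mcl-1 with europium anti-His antibody binding Bid BH3 peptide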
Target sequence (Q07820 whole entry, looked up): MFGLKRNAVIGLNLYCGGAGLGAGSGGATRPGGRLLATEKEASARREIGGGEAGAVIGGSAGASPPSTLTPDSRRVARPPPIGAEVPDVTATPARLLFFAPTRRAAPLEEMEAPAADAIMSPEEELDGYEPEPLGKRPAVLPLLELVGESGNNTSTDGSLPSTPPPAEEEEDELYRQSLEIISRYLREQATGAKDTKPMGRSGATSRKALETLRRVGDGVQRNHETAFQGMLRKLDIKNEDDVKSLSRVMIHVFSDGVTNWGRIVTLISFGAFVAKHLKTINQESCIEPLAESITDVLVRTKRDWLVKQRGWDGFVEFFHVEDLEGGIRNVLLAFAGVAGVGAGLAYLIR
p47phox inh – blocks human p47phox regulatory protein of NADPH oxidases. P14598. p47phox/p22phox peptide binding, fluorescence polarization, 2 h. inhibition, % at 24.7 µM. actives 0.53% (n = 220,000);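 active = inhibition above about 30%, limit read from the data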
Mcl-1 Bim block – disrupts Bim peptide binding to human Mcl-1 | Q07820 | Bead-based flow cytometry, Bim peptide-Mcl-1 binding | inhibition, % at 10 µM | actives 0.1% (n = 190,000); in the data active = inhibition above about 40%
Mcl1 Noxa PPI – Mcl-1/Noxa interaction inhibition; actives 1.5% (n = 220,000); Q07820; inhibition, % at 21.7 µM; TR-FRET Mcl-1/Noxa peptide binding, 2 h; AID 1022;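 active = compounds that cut the protein-peptide binding signal by more than 50% relative to plate controls in a single-dose test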;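 also: His-tagged Mcl-1 with rhodamine Noxa BH3 peptide and terbium anti-His antibody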
14-3-3 Bad PPI – disrupts binding of bovine 14-3-3 zeta to phospho-Bad peptide; actives 0.71% (n = 220,000); TR-FRET 14-3-3zeta/Dy647-pBad peptide displacement, 1 h; inhibition, % at 21.7 µM; P63103;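 active = inhibition above about 70%, limit read from the data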
Target sequence (P63103 whole entry, looked up): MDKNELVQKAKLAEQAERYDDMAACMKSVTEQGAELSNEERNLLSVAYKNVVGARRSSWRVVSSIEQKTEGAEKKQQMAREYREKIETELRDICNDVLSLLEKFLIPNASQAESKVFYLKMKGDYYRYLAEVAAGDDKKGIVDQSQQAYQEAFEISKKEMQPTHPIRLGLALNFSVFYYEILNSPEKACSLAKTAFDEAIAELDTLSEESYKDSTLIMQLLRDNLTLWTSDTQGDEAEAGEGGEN
Large screens that a line does not name were inactive; [ ] = remark or other dose.

O=C(c1ccco1)N1CCCN(Cc2nc(-c3cccs3)no2)CC1	none
C=C(C)C(=O)Nc1cccc(C2=NOC3(C2)C[C@H](C(N)=O)N(C(=O)/C=C/C)C3)c1 (some centres undefined)	Mcl1 Noxa PPI 76.1 (no result: Mcl-1 Bim block)
CCN(CC)CCOC(=O)c1ccc(N/C=C(/C#N)c2nc(-c3ccc4c(c3)OCO4)cs2)cc1	Mcl1 Bid PPI 63, Mcl1 Noxa PPI 69 (no result: Mcl-1 Bim block)
CC1CC(C)CN(CCCSc2ccccc2)C1 (centres undefined)	none
Cc1nc2c(c(=O)n1CCC1=CCCCC1)c1nc3ccccc3nc1n2/N=C/c1ccco1	Mcl1 Bid PPI 74, Mcl1 Noxa PPI 94 (no result: 14-3-3 Bad PPI)
CC(CCc1ccccc1)N1CCN(Cc2ccccc2)CC1 (centres undefined)	none
Cc1sc2nc(SCC(=O)NCc3ccco3)n(C)c(=O)c2c1C	none
CCCn1c(NCc2cccs2)nc2ccccc21	none
O=C(N/N=C/c1ccc2c(c1)OCO2)c1cc2ccccc2o1	none (no result: Mcl-1 Bim block)
CC1=Nc2cc(C(=O)O)ccc2Sc2ccc(Br)cc21	Mcl1 Noxa PPI 57.5
O=C(/C=C/c1cccs1)Nc1ccc(Br)cn1	none
CN(C)c1ccc(N=Cc2nc(-c3ccccc3)oc2O)cc1	p47phox inh 58.4
COc1cc(/C=C2\SC(=Nc3ccccc3)N(CCc3c[nH]c4ccccc34)C2=O)ccc1OC(C)C(=O)O (centres undefined)	Mcl1 Noxa PPI 51
O=C(O)[C@H](Cc1ccccc1)NC(=O)N1CCN(c2cccc(C(F)(F)F)c2)CC1	none (no result: Mcl-1 Bim block)
CN(C(=O)c1coc(=O)c2ccccc12)c1ccc(Br)cc1	none
NC(=O)c1ccsc1NC(=O)COC(=O)/C=C/c1ccc([N+](=O)[O-])cc1	Mcl1 Noxa PPI 79.5 (no result: Mcl-1 Bim block)
O=C1C=Cc2ccccc2/C1=C/c1[nH]c(=O)[nH]c1O	Mcl1 Noxa PPI 60 (no result: Mcl-1 Bim block)
N#Cc1c(-c2ccncc2)c2c([nH]c1=S)CCCC2	none
COc1ccc(/C=N/NC(=O)c2ccc(NC(=O)c3cccc([N+](=O)[O-])c3)cc2)c(OC)c1	Mcl1 Noxa PPI 67
N=c1cc(C2(O)CCCCC2)n2c(nc3ccccc32)s1	Mcl1 Bid PPI 97.8
COc1cc(CN2CCNC(=O)C2CC(=O)N(Cc2nccn2C)C(C)C)cc(OC)c1 (centres undefined)	none (no result: Mcl-1 Bim block)
CC(NC(=O)/C(C#N)=C1\N=C(NC(=O)c2cccs2)c2ccccc21)c1ccccc1 (centres undefined)	none
O=C(/C=C/c1ccco1)Nc1ccc(N2CCCC2)cc1	Mcl1 Noxa PPI 64.2
C=CCN1C(=O)/C(=C2/Sc3ccc(OC)cc3N2C)SC1=Nc1cccc(O)c1	Mcl1 Bid PPI 54.0, Mcl1 Noxa PPI 58.0
O=C(N/N=C/c1ccncc1)c1cc([N+](=O)[O-])cc([N+](=O)[O-])c1O	Mcl1 Noxa PPI 84, 14-3-3 Bad PPI 89
O=C(c1ccccc1)N1CCN(C2CC3CCC2C3)CC1 (centres undefined)	Mcl1 Bid PPI 57
CCn1c(O)c(C#N)c(C)cc1=O	none (no result: Mcl-1 Bim block)
Nc1[nH]n2c(=O)cc(-c3ccccc3)nc2c1N=Nc1ccccc1	none
CNC(=S)N1CCN=C1Nc1nc(C)cc(C)n1	none
O=C(NCc1ccco1)c1cc2c(s1)CSC2	Mcl1 Noxa PPI 79
O=C(COc1ccc(/C=N/NC(=O)c2cc3ccccc3o2)cc1Cl)Nc1ccccc1	Mcl1 Bid PPI 83.6, 14-3-3 Bad PPI 79.0
CCOC(=O)C1CCN(CC(=O)N2C(C)CCCC2C)CC1 (centres undefined)	Mcl1 Bid PPI 65
NC(=O)CSc1nnc(CSc2ncccn2)n1-c1ccccc1	none
COC(=O)c1cc(Cl)c(NC(=O)c2cc3ccccc3o2)cc1OC	none
Cc1ccc(NC2=C(NC(=O)c3ccccc3)C(=O)c3ccccc3C2=O)cc1Cl	Mcl1 Noxa PPI 86
COc1cc(OC)cc(C(=O)N2CCN(C3CCN(Cc4ccccc4)CC3)CC2)c1	14-3-3 Bad PPI 72.7
Cc1ccc(C(=O)OCCn2cc(C#N)c(=O)[nH]c2=O)cc1	none
CS(=O)(=O)Nc1ccccc1C(=O)Nc1cccc(Cl)c1	14-3-3 Bad PPI 76.9
O=C(Cn1cc([N+](=O)[O-])nc1[N+](=O)[O-])N1CCN(c2ccccc2)CC1	none
CCN(CC)c1ccc(/C=N\NC(=O)c2cccc3cc[nH]c23)cc1	none (no result: Mcl-1 Bim block)
CC(C)Oc1cccc(C(=O)NC2=NCCS2)c1	14-3-3 Bad PPI 80
CCOc1ccc(-c2nnc(SCC(=O)Nc3ccc4c(c3)c3ccccc3n4CC)n2N)cc1	14-3-3 Bad PPI 73
CCC(=O)N(CC)C1=C(O)c2ccccc2C(=O)C1=O	Mcl1 Noxa PPI 85
NC(N)=Nc1nc2ccc(Cl)cc2c(=O)[nH]1	none
N/C(=N\NC(=O)c1ccccc1Cl)c1cc2ccccc2oc1=O	none
COc1cccc(C(=O)NC2=NCCS2)c1	none
COc1cc(C(C(=O)NC2CCCCC2)N(CCN2CCOCC2)C(=O)C2COc3ccccc3O2)cc(OC)c1OC (centres undefined)	none
O=C(N/N=C/c1ccccn1)c1ccc(NC(=O)c2cccc([N+](=O)[O-])c2)cc1	none
COc1cc(CN2CCc3ccccc3C2)ccc1O	none (no result: Mcl-1 Bim block)
CCOC(=O)c1nc2cc3n(c(CC(C)C)c-2c1C)CC(C)=C3C	none
CC1(C#CC[N+]2(C)CCCCC2)CCC2C(O1)c1ccccc1OC2(C)C (centres undefined)	none
Cc1ccc(-c2nn(-c3ccccc3)cc2CO)o1	none
CCCOC(=O)c1ccc(Cl)c(NC(=O)c2cccnc2)c1	none
O=c1[nH]c(CN2CCN(c3ccccc3O)CC2)nc2scc(-c3ccccc3Cl)c12	none (no result: Mcl-1 Bim block)
O=C(O)c1ccc(NS(=O)(=O)c2ccc3c(c2)C2C=CCC2C(c2ccccc2F)N3)cc1 (centres undefined)	Mcl1 Noxa PPI 93
COc1ccc(NC(=O)CSc2nnc3n2CCCCC3)cc1	none (no result: p47phox inh)
COc1cc(/C=C(\C#N)C(=O)Nc2cccc3ncccc23)cc(OC)c1OC	none
CCN1CCN(CCNC(=O)c2ccc(/C=C3/Sc4ccccc4N(Cc4cccc(Cl)c4)C3=O)cc2)CC1	p47phox inh 72
Cc1nnc(SCC(=O)NC(=O)NCc2ccco2)n1Cc1ccccc1	Mcl1 Noxa PPI 53
CCOc1ccc(C2C3=C(Nc4nc(N)[nH]c(=O)c42)c2ccccc2C3=O)cc1 (centres undefined)	Mcl1 Bid PPI 52, Mcl1 Noxa PPI 76
Cc1ccc(S(=O)(=O)/N=C(\CCl)N2CCOCC2)cc1	Mcl1 Bid PPI 67.1
COc1ccc(NC(=O)c2ccccc2NS(C)(=O)=O)cc1OC	Mcl1 Bid PPI 50.9
Cc1ccc(C)c(C(=O)COC(=O)CCCC(=O)Nc2cc(C(F)(F)F)ccc2Cl)c1	Mcl1 Bid PPI 94.2
Cn1nc(-c2ccccc2)c(C(O)c2ccc(Cl)cc2)c1Cl (centres undefined)	none
O=C(O)c1cccc(NC2=C(Cl)C(=O)c3ccccc3C2=O)c1	Mcl1 Noxa PPI 86.6
Cn1c([N+](=O)[O-])cnc1N1CCN(c2nncs2)C1=O	none (no result: Mcl-1 Bim block)
CN(C)c1ccc(NC(=O)CCCc2ccccc2)cc1	Mcl1 Noxa PPI 79
